# Measured values reported in PubChem BioAssay (NCI).
# This is part of a sample that, as a whole, favours compounds with a hit. Of some 79,000 tested, about 15% had one in any assay. Unmarked numbers belong to inactive results. Active and inactive are the calls of the source. Cut-off read from the data, not from the text of the source: active = growth inhibition above about 70%; inactive = the rest.
# Experiment: NCI Yeast Anticancer Drug Screen. Data for the mgt1 strain (AID 153)
# Settings: S. cerevisiae mgt1 mutant growth inhibition; at 33.0 µM; stronger effect = higher value
# In short: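 mgt1 yeast grown with test compound; read-out is growth inhibition versus vehicle-treated cultures.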
row,SMILES,growth inhibition
1,CN(C)c1ccc(C2CC(C)(O)Oc3cc4c(cc32)OCO4)cc1 (stereo unspecified),4%
2,COc1oc(C(=O)NC2CCCCC2)c(-c2ccc(Cl)cc2)c1S(=O)(=O)c1ccccc1,89% (active)
3,C[Si](C)(C)/C=C/CCNC(C#N)c1ccccc1 (stereo unspecified),22%
4,CCOc1ccc(NC(=O)C2=C(C)NC(C)=C(C(=O)Nc3ccc(OCC)cc3)C2c2cccc([N+](=O)[O-])c2)cc1,30%
5,CC1(C)CC(=O)C(/C=N/c2nc(-c3ccccc3)cs2)=C(O)C1,22%
6,CC(=O)Nc1ccc2c(c1)Cc1cc(N=C3C=CC(=O)O3)ccc1-2,99% (active)
7,O=C1C=C(Cl)C(=O)C(c2ccc(Cl)cc2)=C1,98% (active)
8,CNCCCNc1c2ccccc2nc2cccc([N+](=O)[O-])c12,94% (active)
9,CCCCCCCCCCCC(O)S(=O)(=O)O (stereo unspecified),-1%
10,CC(C)OC(=O)c1ccc(CCc2cc(O)c(Br)cc2O)cc1,72% (active)
11,CCc1cc(O)c(Cl)c(C)c1Cl,73% (active)
12,C(=Nc1ccc(-c2cc(-c3ccccc3)nc3ccc4ccccc4c23)cc1)c1ccccc1,10%
13,CSc1nc(C)c(CCOC(C)=O)c(N=P(c2ccccc2)(c2ccccc2)c2ccccc2)n1,-15%
14,COC1=C(OC)C(=O)C(Sc2ccc3ccccc3c2)=CC1=O,94% (active)
15,COc1nc2c(c(=O)n1C)N=C(c1ccccc1)[C@H](C(CC(=O)c1ccccc1)c1ccccc1)C(c1ccccc1)N2 (stereo partly specified),34%
16,Cc1cc(-c2cc(C)c(O)c(C(C)(C)C)c2)cc(C(C)(C)C)c1O,-16%
